A short description of experiment [1]: qHTS assay to identify small molecule agonists of the NFkB signaling pathway (AID 1159509; active = well fitted curve in the direction sought with a large enough effect in the signal ratio in the repeat runs, not every such curve was filed as active; the % refers to the signal ratio; also: series mostly up to about 61 µM; % is scaled to controls: 0 for no effect and ±100 for the full control effect). An outline of the steps:
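Beta-lactamase reporter assay run in quantitative high-throughput format on an NF-kB-responsive ME-180 line, with 5 hr compound treatment and a FRET-based blue/green fluorescence readout.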
For orientation: qHTS replaces the single test concentration by a dilution series.

Experiment [2] in a line: qHTS assay to identify small molecule agonists of the NFkB signaling pathway - cell viability counter screen (AID 1159515; calls by dose curve; also: series mostly up to about 61 µM; % is scaled to controls: 0 for no effect and ±100 for the full control effect; nearly all actives have a fitted effect of over 55% in size). In short, it runs like this: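 Plate 2,000 NFkB-bla ME-180 cells/well; incubate overnight. Add compounds, 5 hr at 37 C. Add FRET substrate, 1.5 hr RT. Add CellTiter-Glo, 30 min RT; read luminescence.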
Experiment [3] is described as follows: qHTS assay to identify small molecule agonists of the endoplasmic reticulum stress response signaling pathway (AID 1159516; active = well fitted activation curve with a large enough effect in the signal ratio in the repeat runs, not every such curve was filed as active; the % refers to the signal ratio; also: % is scaled to controls: 0 for no effect and ±100 for the full control effect). An outline of the steps:
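Beta-lactamase expression from the ER stress response element in HeLa reporter cells is quantified with the LiveBLAzer B/G FRET substrate, read at 405 nm excitation after 2 hr at room temperature, following 5 hr compound treatment at 37 C.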

The nature of experiment [4]: qHTS assay to identify small molecule agonists of the endoplasmic reticulum stress response signaling pathway - cell viability counter screen (AID 1159517; calls by dose curve; also: series mostly up to about 61 µM; % is scaled to controls: 0 for no effect and ±100 for the full control effect; nearly all actives have a fitted effect of over 50% in size). In short, it runs like this: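 After overnight attachment, ESRE-bla HeLa cells were treated with Tox21 library compounds for 5 hr. CellTiter-Glo luminescence, read 30 min post-addition at room temperature, reported viability.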

The nature of experiment [5]: qHTS assay to identify small molecule antagonists of the retinoid-related orphan receptor gamma (ROR-gamma) signaling pathway - cell viability counter screen (AID 1159520). Also: % is scaled to controls: 0 for no effect and ±100 for the full control effect; nearly all actives have a fitted effect of over 50% in size. An outline of the steps: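 Cytotoxicity was read from cellular ATP (CellTiter-Glo luminescence) after 16 hr at 37 C with 1 uM doxycycline induction. The inducer was added 2 hr after compound transfer to Tet-on ROR gamma CHO cells.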

For experiment [6], the target named is Nuclear receptor ROR-gamma (Homo sapiens) (UniProt P51449). Kind of experiment: qHTS assay to identify small molecule antagonists of the retinoid-related orphan receptor gamma (ROR-gamma) signaling pathway (AID 1159521;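 also: CHO cells with doxycycline inducible ROR-gamma driving an RORE luciferase reporter; top concentration of the series differs between compounds; % is scaled to controls: 0 for no effect and ±100 for the full control effect; nearly all actives have a fitted effect of over 50% in size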). An outline of the steps:
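Luminescence readout (ONE-Glo, 30 min RT) after 16 h doxycycline induction; loss of signal scored as antagonism. CHO cells with TET-inducible RORγ and RORE-LUC reporter; compounds added 2 h before 1 uM final doxycycline.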

A short description of experiment [7]: qHTS assay to identify small molecule agonists of the RXR signaling pathway - cell viability counter screen (AID 1159529). Also: nearly all actives have a fitted effect of over 50% in size. Also: potency is read from the fitted curve at half-maximal effect. In short, it runs like this: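 Luminescence from CellTiter-Glo (30 min, RT) measured viability in the same wells as the beta-lactamase reporter readout. Cells: GeneBLAzer RXR-alpha HEK 293T, 2% charcoal-stripped FBS. Compound exposure 16 hr, 37 C.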

Experiment [8] is described as follows: qHTS assay to identify small molecule antagonists of the retinoid acid receptor (RAR) signaling pathway - cell viability counter screen (AID 1159551). Also: % is scaled to controls: 0 for no effect and ±100 for the full control effect; nearly all actives have a fitted effect of over 35% in size. In short, it runs like this: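 Viability of C3RL4 cells is quantified from ATP by luminescence after 6 h treatment at 37 C with compounds and 1 uM retinol.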
Experiment [9] is described as follows: qHTS assay to identify small molecule antagonists of the retinoic acid receptor (RAR) signaling pathway (AID 1159552). In short, it runs like this: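 Luminescence from a RARE luciferase reporter in C3RL4 cells served as read-out. Cells received compounds together with 1 uM final retinol and incubated 6 hr at 37 C before detection reagent was added for 30 min at room temperature.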

Experiment [10] in a line: qHTS assay to identify small molecule agonists of the retinoic acid receptor (RAR) signaling pathway (AID 1159553). Also: potency is read from the fitted curve at half-maximal effect. In short, it runs like this:
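Compounds dissolved in DMSO were pinned onto C3RL4 cells seeded the previous day, and plates were held 6 hr at 37 C. RARE-driven luciferase output was then read by luminescence.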

A short description of experiment [11]: qHTS assay to identify small molecule antagonists of the vitamin D receptor (VDR) signaling pathway - cell viability counter screen (AID 743225). An outline of the steps:
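Viability counter screen run in the same wells as the beta-lactamase reporter assay: HEK 293T VDR-UAS-bla cells, 16 h compound exposure at 37C with 3 nM (final) 1-alpha,25-dihydroxyvitamin D3. CellTiter-Glo luminescence, 30 min, room temperature.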

A short description of experiment [12]: qHTS assay to identify small molecule agonists of the AP-1 signaling pathway (AID 1159526; calls by dose curve; also: % is scaled to controls: 0 for no effect and ±100 for the full control effect).
Experiment [13] is described as follows: qHTS assay to identify small molecule antagonists of the estrogen related receptor (ERR) signaling pathway from Tox21 library - cell viability counter screen (AID 1224834). Also: nearly all actives have a fitted effect of over 30% in size. Also: potency is read from the fitted curve at half-maximal effect. In short, it runs like this: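 In this quantitative HTS format, ERR cells receive compounds in DMSO and are incubated for 17.5 h at 37 C. Live-cell protease activity is then detected with CellTiter-Fluor.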

For experiment [14], the target named is Retinoic acid receptor RXR-alpha (Homo sapiens) (UniProt P19793). Kind of experiment: qHTS assay to identify small molecule agonists of the RXR signaling pathway (AID 1159527; calls by dose curve; also: % is scaled to controls: 0 for no effect and ±100 for the full control effect; nearly all actives have a fitted effect of over 35% in size). In short, it runs like this:
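Agonist mode; 9-cis retinoic acid positive control. HEK 293T UAS-bla reporter cells, 2% charcoal-stripped FBS, 16 hr compound exposure at 37 C/5% CO2. LiveBLAzer B/G FRET substrate 2 hr RT; ex 405, em 460/530 nm.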

The nature of experiment [15]: qHTS assay to identify small molecule agonists of the AP-1 signaling pathway - cell viability counter screen (AID 1159525; calls by dose curve; also: nearly all actives have a fitted effect of over 55% in size). In short, it runs like this: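 Intracellular ATP by Cell Titer Glo luminescence (30 min, RT) in the same ME-180 AP-1-bla wells after the 5 h compound exposure at 37 °C. Normalised to tetra n-octyl ammonium bromide and DMSO controls.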
A short description of experiment [16]: qHTS assay to identify small molecule antagonists of the estrogen related receptor signaling pathway with the pleiotropic PPARgamma coactivator (PGC) cell viability counter screen (AID 1224822;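 also: series mostly up to about 46 µM; viability read after 17.5 h compound exposure; % is scaled to controls: 0 for no effect and ±100 for the full control effect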). An outline of the steps:
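Viable cell signal (CellTiter-Fluor, 30 min, 37 C/5% CO2) was measured in PGC/ERR cells after a 17.5 h compound incubation.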

The nature of experiment [17]: qHTS assay to identify small molecule antagonists of the estrogen related receptor (ERR) signaling pathway (AID 1224819). In short, it runs like this:
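ERR reporter cells were plated at 2,000 cells/well and left 6 h at 37 C/5% CO2 before pin-tool transfer of compounds in DMSO. After 18 h at 37 C, One-Glo was added and luminescence was read 30 min later at room temperature.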

Experiment [18] is described as follows: qHTS assay to identify small molecule agonists of the estrogen related receptor (ERR) signaling pathway (AID 1224820). Also: % is scaled to controls: 0 for no effect and ±100 for the full control effect. In short, it runs like this: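 Following a 6 h settling period, 2,000 ERR cells per well receive DMSO-dissolved compounds by pin tool and incubate 18 h at 37 C; agonist activity is scored from One-Glo luminescence read 30 min post-addition.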

For experiment [19], the system named is estrogen-related receptor alpha (ERRalpha) with PGC-1alpha coactivator, human. In words: qHTS assay to identify small molecule antagonists of the estrogen related receptor signaling pathway with the pleiotropic PPARgamma coactivator (PGC) (AID 1224821; calls by dose curve). An outline of the steps: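 Screening used NTP's PGC/ERR cells, dosed via pin tool with compound in DMSO alongside positive and negative controls. After 18 h at 37 C, One-Glo reagent sat 30 min at room temperature before luminescence detection.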

A short description of experiment [20]: qHTS assay to identify small molecule agonists of the estrogen related receptor signaling pathway with the pleiotropic PPARgamma coactivator (PGC) (AID 1224823). Also: % is scaled to controls: 0 for no effect and ±100 for the full control effect. In short, it runs like this: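 In this quantitative high-throughput screen, an 18 h, 37 C treatment of PGC/ERR cells with compounds in DMSO preceded a One-Glo luminescence read taken after 30 min at room temperature.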

Inconclusive results are not listed. Values without a mark were called inactive. Calls of active or inactive are those of the source. Unless noted, calls follow the shape of the dose curve; as a rule, active = well fitted curve in the direction sought with a large enough effect in the repeat runs; inconclusive = weak or mixed curves; inactive = no such curve, though single readings can be large; an effect the other way counts as inactive or inconclusive.

Chain of Retinoic acid receptor RXR-alpha (Homo sapiens) (P19793 whole entry, looked up): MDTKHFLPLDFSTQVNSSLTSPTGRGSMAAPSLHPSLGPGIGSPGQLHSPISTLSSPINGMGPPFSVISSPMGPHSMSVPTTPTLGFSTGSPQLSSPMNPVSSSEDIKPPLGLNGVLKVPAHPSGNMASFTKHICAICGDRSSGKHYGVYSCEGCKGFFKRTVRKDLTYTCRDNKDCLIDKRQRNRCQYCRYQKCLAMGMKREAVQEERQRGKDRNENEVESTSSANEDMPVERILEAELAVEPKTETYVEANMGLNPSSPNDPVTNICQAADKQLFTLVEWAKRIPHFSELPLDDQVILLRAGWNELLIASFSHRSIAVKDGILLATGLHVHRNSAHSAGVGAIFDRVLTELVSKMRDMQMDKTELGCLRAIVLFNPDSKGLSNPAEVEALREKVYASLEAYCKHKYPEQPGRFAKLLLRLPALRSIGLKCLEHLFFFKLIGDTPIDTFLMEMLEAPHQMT

Turning to `CC(C)(C)c1ccc(OC(=O)c2ccccc2O)cc1`, the call in [1], in experiment [2], in [3], in experiment [4] and in [8] was inactive. The Potency entry in [5], in experiment [6] and in experiment [9] was “inactive” in each case. Moreover, the Potency in experiment [7] is 49 µM (active); in experiment [10] it was 1.09 µM (active).

For the molecule `CCCCCCCCCCCCOCCOS(=O)(=O)O`, the molecule was classed as inactive in [1], in [2], in experiment [3], in experiment [4] and in experiment [8]. Moreover, the Potency result in experiment [5], in experiment [6], in experiment [9] and in [10] was “inactive” in each case. Moreover, in [7], the Potency was 19.5 µM (active).

`C=CC1CO1` (stereo not drawn): the Potency result in experiment [11], in [5], in experiment [6], in experiment [12], in experiment [7] and in [9] was “inactive” throughout. The Potency result in experiment [10] and in [13] was “inactive” each time. Further, the result in [1], in [2], in [3], in experiment [4] and in [8] was inactive.

Take `C/C(=N\O)[C@@H](C)NCC(C)(C)CN[C@H](C)/C(C)=N/O`: the Potency entry in experiment [11], in [5], in experiment [6], in experiment [12], in [14] and in experiment [7] was “inactive” each time. For the same molecule, the Potency result in experiment [9], in experiment [10] and in experiment [13] was “inactive” each time. In addition, the molecule was called inactive in experiment [1], in experiment [2], in experiment [3], in experiment [4] and in experiment [8].

On to `CCC(=O)c1ccc2c(c1)N(CCCN(C)C)c1ccccc1S2`, for which the molecule was classed as inactive in experiment [1], in [2], in experiment [3], in [4] and in [8]. Further, the Potency entry in [5], in experiment [6] and in experiment [10] was “inactive” throughout. The Potency in experiment [13] was 26.6 µM (active).

With `Cc1c(C(=O)NCCO)[n+](=O)c2ccccc2n1[O-]`, the Potency result in experiment [11], in [5], in experiment [6], in [14], in experiment [7] and in experiment [13] was “inactive” in each case. In addition, the molecule was called inactive in [1], in experiment [2], in [3], in experiment [4] and in [8].

For the molecule `CCCCNc1cc(C(=O)O)cc(S(N)(=O)=O)c1Oc1ccccc1`, the Potency result in [11], in [5], in experiment [12], in [14], in experiment [7] and in [9] was “inactive” throughout. The Potency result in experiment [10] and in experiment [13] was “inactive” each time. The molecule was classed as inactive in experiment [1], in [2], in experiment [3], in experiment [4], in experiment [15] and in experiment [8]. Moreover, the outcome in experiment [16] was inactive.

With `CCNCCO`, the Potency result in experiment [11], in [5], in experiment [6], in [7], in [9] and in experiment [10] was “inactive” in each case. Moreover, the Potency entry in experiment [13] was “inactive”. Also, the call in [1], in experiment [2], in experiment [3], in [4] and in experiment [8] was inactive.

On to `Cc1ccc(C=O)s1`, for which the Potency result in [11], in experiment [5], in experiment [6], in experiment [9] and in experiment [13] was “inactive” in each case. Moreover, the result in experiment [1], in experiment [2], in experiment [3], in experiment [4] and in [8] was inactive.

Regarding `O=C(O)CN(CCN(CC(=O)O)CC(=O)O)CCN(CC(=O)O)CC(=O)O`, the Potency entry in experiment [11] and in experiment [10] was “inactive” in each case. Further, the molecule was classed as inactive in experiment [1], in [2], in experiment [3], in [4], in experiment [17] and in experiment [18]. Besides, the molecule was called inactive in experiment [19], in [16] and in experiment [20]. In addition, the activity, negative = cytotoxicity in experiment [5] was 4.04% [at 19 µM]. The activity change, negative = inhibition in [6] was -6.39% [at 19 µM]. The figures for the activation in experiment [12] and in [14] were -0.136% [at 15.8 µM] and 6.5% [at 15.8 µM], respectively. Also, the activity change, negative = cytotoxicity was 2.65% [at 15.8 µM] in [7] and 4.77% [at 19 µM] in experiment [8]. The activity, negative = inhibition in [9] was -10.7% [at 19 µM]. Moreover, the viability change, negative = cytotoxic in experiment [13] was 4.74% [at 19 µM].
